Test results from the supplement of paper PMC11732987, “Enantioselective OTUD7B fragment discovery through chemoproteomics screening and high-throughput optimisation” (Communications Chemistry, 2025).

Legend:
Assay in all cases: log2 ratio of Biotin-Ahx-Ub-VS probe labelling (fragment/DMSO); higher = less target engagement (more negative = stronger competition), active = hit call of the paper (q ≤ 0.05, log2 ratio ≤ -1)
Conditions in all cases: compound concentration: 200 uM; treatment time: 3 h
USP42 = biological target: T1, USP42 (UniProt Q9H9J4)
T1 sequence (whole entry): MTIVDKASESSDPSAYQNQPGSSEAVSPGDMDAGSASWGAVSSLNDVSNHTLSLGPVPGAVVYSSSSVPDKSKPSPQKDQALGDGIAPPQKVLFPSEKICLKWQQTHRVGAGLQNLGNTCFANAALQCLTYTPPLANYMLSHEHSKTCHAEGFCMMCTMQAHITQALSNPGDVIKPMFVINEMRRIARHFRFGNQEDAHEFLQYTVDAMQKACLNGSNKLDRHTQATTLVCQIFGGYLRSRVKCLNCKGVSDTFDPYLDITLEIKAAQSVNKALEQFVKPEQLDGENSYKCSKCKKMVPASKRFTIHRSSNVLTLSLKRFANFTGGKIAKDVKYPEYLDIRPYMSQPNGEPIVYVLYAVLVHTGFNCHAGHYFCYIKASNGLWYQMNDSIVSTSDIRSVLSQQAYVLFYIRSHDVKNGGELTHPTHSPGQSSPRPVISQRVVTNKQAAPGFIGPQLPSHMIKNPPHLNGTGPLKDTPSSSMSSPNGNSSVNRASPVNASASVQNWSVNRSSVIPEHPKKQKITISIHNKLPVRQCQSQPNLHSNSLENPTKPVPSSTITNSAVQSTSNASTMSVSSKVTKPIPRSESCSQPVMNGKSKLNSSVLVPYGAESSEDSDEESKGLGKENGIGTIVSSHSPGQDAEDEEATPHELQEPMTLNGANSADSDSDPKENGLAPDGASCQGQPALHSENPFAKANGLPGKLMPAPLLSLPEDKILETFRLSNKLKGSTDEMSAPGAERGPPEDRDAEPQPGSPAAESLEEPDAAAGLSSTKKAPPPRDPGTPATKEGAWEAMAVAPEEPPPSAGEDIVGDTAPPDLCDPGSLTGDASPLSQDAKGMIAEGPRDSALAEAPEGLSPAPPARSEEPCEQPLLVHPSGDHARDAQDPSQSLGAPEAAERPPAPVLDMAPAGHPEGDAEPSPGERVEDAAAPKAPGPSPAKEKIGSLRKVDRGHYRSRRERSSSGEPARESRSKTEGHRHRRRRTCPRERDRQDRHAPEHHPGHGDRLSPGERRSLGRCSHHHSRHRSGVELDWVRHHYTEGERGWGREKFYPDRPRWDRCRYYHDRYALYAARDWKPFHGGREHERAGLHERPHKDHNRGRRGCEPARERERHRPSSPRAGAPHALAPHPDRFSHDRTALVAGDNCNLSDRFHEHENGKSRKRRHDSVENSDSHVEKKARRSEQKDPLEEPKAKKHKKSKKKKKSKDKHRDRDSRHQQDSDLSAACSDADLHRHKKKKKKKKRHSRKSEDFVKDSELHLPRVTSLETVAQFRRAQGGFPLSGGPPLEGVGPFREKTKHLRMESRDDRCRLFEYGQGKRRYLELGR
Procedure, shortened: (§1)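 Labelled DUBs from HEK293T lysate were NeutrAvidin-enriched, digested with LysC and trypsin, and run by diaPASEF LC-MS/MS. Before that, each 495 µg sample in Tris/CHAPS/IGEPAL buffer with protease inhibitors was treated in triplicate with fragment at 200 µM or vehicle for 3 h, then with Biotin-Ahx-Ub-VS at 0.5 µM final for 1 h. Values are average log2 ratios of fragment over vehicle by unpaired t-test, based on global-median-normalised Spectronaut label-free quantities from proteins with ≥2 unique peptides.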

USP46 = USP46 (UniProt P62068)
Procedure, shortened: as §1

USP47 = biological target: T2, USP47 (UniProt Q96K76)
T2 sequence (whole entry): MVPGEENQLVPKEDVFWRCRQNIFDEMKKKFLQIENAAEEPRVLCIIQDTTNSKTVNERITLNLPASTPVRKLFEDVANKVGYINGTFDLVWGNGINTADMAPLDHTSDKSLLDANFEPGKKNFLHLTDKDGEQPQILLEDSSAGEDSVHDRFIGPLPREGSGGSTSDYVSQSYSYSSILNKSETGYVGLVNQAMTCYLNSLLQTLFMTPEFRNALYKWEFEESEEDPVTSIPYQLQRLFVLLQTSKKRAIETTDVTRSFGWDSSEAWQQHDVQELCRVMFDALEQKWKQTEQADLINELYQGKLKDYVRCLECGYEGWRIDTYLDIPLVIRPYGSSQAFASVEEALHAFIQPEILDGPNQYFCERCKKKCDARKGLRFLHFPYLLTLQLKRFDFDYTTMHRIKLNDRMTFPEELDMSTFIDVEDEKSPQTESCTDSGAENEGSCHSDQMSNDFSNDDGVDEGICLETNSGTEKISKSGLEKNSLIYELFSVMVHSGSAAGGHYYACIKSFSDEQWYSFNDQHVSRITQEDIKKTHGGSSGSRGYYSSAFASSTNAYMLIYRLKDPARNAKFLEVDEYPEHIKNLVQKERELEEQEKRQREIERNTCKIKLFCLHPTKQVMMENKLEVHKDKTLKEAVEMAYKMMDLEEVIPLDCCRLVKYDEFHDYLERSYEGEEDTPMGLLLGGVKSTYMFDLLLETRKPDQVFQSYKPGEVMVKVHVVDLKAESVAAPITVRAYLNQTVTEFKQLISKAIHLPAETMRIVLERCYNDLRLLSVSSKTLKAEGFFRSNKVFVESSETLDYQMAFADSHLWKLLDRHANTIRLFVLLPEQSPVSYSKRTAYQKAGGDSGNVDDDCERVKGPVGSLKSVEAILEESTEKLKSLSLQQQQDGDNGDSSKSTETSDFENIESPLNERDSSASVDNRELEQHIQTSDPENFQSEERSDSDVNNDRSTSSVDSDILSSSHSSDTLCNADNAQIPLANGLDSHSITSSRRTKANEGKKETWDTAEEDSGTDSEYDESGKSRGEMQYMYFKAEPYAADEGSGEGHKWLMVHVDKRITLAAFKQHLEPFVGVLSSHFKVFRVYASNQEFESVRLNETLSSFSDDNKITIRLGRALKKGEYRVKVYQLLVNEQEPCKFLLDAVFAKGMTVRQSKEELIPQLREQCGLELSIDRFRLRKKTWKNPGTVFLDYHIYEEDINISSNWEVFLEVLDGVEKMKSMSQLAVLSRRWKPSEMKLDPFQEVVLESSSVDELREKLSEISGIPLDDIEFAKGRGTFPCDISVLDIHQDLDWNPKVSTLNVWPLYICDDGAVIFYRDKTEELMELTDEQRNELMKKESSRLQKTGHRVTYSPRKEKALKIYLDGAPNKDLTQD
Procedure, shortened: as §1

USP48 = biological target: T3, USP48 (UniProt Q86UV5)
T3 sequence (whole entry): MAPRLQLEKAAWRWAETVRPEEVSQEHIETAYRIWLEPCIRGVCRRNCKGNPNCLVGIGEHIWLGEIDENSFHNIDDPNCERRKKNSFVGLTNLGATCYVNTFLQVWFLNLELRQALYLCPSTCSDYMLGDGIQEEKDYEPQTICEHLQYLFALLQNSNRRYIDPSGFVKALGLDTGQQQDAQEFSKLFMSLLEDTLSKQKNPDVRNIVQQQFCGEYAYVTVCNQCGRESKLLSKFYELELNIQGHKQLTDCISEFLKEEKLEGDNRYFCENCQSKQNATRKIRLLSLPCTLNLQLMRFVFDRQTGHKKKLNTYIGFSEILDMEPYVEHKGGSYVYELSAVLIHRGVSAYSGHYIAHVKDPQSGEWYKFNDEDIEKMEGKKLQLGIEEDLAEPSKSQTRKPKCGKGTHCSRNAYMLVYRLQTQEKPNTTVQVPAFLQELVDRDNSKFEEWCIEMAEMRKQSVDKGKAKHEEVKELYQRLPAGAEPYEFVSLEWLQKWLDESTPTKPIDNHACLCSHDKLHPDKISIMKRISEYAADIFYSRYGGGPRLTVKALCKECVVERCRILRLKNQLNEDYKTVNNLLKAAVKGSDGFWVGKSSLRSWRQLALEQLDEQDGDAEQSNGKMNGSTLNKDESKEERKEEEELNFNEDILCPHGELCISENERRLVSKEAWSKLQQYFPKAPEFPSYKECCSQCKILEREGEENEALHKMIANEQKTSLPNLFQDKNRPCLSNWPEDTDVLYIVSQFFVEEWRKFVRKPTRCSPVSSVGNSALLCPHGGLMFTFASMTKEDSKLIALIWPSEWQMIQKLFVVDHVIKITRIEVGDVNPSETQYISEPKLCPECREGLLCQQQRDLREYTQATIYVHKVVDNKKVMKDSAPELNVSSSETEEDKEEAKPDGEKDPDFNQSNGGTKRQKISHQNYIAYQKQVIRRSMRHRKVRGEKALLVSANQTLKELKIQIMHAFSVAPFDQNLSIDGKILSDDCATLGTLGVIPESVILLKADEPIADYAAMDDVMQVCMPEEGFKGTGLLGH
Procedure, shortened: as §1

USP5 = biological target: T4, USP5 (UniProt P45974)
T4 sequence (whole entry): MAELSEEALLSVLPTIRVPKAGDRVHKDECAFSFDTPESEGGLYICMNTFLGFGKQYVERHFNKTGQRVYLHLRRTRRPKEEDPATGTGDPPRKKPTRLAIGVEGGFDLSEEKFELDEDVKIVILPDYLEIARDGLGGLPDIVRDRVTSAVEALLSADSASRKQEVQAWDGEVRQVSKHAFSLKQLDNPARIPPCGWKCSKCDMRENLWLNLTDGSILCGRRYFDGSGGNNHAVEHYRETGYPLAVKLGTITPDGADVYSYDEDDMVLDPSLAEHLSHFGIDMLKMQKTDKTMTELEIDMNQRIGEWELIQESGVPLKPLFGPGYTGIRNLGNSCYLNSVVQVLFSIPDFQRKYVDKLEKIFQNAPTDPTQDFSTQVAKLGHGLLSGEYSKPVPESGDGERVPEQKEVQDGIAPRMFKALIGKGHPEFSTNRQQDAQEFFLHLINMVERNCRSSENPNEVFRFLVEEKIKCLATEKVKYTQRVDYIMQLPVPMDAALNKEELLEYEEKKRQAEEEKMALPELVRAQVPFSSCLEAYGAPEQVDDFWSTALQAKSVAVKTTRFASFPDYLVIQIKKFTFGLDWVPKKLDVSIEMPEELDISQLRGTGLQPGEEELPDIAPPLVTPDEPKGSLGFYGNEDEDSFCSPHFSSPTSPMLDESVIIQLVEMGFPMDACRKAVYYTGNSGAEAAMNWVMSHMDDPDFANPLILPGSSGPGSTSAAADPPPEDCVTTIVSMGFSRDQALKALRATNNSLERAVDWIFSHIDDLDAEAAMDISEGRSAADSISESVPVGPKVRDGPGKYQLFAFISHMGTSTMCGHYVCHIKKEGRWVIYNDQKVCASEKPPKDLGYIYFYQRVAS
Procedure, shortened: as §1

USP54 = USP54 (UniProt Q70EL1)
Procedure, shortened: as §1

USP7 = USP7 (UniProt Q93009)
Procedure, shortened: as §1

USP8 = biological target: T5, USP8 (UniProt P40818)
T5 sequence (whole entry): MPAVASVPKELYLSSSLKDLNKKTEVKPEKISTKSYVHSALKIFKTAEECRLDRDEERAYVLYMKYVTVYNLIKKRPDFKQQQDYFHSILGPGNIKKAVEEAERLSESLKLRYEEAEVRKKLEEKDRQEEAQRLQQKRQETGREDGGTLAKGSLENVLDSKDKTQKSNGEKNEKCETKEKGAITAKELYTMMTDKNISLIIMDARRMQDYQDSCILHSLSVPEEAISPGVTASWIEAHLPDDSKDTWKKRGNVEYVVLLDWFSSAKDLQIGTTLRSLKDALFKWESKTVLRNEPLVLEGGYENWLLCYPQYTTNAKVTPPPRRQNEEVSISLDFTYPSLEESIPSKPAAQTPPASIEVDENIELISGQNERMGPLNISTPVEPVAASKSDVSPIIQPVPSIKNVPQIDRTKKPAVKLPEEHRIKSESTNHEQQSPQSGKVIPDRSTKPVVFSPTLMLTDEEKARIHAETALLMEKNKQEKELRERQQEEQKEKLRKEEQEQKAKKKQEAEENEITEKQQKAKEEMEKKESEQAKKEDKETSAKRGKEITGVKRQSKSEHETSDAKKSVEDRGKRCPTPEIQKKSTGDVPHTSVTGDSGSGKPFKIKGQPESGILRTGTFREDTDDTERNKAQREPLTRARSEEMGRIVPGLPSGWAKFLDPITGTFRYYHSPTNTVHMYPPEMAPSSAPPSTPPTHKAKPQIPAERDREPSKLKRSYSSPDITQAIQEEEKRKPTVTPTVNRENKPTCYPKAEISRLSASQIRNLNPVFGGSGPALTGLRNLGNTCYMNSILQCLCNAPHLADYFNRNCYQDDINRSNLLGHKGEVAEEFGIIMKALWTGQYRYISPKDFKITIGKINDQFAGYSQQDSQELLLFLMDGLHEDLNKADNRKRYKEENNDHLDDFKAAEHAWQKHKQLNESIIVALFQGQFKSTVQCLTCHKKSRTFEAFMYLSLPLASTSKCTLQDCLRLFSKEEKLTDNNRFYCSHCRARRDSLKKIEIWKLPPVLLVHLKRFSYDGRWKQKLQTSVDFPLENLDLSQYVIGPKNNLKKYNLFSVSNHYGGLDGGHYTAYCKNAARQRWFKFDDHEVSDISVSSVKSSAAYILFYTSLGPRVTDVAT
Procedure, shortened: as §1

Measured: log2 ratio of Biotin-Ahx-Ub-VS probe labelling

Chain of USP46 (P62068 whole entry): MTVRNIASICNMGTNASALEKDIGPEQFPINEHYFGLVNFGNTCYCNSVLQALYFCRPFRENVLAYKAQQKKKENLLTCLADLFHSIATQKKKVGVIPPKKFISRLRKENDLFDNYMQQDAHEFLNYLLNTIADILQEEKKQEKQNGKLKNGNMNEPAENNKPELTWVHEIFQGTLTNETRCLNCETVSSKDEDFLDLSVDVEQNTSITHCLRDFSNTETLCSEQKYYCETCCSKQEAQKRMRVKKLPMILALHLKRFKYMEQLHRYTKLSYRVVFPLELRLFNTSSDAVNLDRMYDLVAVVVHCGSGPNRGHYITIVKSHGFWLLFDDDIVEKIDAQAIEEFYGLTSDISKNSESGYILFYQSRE
Chain of USP7 (Q93009 whole entry, looked up): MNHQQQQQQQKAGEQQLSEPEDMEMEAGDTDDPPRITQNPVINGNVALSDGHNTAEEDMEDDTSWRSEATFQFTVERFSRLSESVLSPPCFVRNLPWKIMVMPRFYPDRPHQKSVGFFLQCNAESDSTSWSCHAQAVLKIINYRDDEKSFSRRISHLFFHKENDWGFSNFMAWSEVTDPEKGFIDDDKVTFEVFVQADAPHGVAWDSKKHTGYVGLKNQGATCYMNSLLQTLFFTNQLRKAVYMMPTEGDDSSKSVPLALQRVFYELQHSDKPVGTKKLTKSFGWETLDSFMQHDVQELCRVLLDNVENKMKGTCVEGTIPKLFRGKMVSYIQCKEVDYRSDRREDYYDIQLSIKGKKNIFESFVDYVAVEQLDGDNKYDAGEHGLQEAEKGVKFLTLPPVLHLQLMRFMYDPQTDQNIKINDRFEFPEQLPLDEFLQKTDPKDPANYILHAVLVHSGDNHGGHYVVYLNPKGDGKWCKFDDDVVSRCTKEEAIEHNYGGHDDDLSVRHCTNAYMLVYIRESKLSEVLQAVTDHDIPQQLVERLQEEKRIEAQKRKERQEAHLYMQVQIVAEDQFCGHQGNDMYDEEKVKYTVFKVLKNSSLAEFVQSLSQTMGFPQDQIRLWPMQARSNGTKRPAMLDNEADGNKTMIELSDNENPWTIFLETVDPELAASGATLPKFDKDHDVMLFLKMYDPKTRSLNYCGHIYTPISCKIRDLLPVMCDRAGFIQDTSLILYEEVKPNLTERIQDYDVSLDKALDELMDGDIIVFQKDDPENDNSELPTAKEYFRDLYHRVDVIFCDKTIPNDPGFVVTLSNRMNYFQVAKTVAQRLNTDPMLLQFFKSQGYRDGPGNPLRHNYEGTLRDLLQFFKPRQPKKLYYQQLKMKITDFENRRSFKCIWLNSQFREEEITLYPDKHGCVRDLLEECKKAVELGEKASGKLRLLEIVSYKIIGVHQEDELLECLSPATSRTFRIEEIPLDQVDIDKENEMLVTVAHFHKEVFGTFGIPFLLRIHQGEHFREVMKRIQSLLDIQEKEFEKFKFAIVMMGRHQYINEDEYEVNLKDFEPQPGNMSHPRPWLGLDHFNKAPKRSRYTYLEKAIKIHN
Chain of USP54 (Q70EL1 whole entry): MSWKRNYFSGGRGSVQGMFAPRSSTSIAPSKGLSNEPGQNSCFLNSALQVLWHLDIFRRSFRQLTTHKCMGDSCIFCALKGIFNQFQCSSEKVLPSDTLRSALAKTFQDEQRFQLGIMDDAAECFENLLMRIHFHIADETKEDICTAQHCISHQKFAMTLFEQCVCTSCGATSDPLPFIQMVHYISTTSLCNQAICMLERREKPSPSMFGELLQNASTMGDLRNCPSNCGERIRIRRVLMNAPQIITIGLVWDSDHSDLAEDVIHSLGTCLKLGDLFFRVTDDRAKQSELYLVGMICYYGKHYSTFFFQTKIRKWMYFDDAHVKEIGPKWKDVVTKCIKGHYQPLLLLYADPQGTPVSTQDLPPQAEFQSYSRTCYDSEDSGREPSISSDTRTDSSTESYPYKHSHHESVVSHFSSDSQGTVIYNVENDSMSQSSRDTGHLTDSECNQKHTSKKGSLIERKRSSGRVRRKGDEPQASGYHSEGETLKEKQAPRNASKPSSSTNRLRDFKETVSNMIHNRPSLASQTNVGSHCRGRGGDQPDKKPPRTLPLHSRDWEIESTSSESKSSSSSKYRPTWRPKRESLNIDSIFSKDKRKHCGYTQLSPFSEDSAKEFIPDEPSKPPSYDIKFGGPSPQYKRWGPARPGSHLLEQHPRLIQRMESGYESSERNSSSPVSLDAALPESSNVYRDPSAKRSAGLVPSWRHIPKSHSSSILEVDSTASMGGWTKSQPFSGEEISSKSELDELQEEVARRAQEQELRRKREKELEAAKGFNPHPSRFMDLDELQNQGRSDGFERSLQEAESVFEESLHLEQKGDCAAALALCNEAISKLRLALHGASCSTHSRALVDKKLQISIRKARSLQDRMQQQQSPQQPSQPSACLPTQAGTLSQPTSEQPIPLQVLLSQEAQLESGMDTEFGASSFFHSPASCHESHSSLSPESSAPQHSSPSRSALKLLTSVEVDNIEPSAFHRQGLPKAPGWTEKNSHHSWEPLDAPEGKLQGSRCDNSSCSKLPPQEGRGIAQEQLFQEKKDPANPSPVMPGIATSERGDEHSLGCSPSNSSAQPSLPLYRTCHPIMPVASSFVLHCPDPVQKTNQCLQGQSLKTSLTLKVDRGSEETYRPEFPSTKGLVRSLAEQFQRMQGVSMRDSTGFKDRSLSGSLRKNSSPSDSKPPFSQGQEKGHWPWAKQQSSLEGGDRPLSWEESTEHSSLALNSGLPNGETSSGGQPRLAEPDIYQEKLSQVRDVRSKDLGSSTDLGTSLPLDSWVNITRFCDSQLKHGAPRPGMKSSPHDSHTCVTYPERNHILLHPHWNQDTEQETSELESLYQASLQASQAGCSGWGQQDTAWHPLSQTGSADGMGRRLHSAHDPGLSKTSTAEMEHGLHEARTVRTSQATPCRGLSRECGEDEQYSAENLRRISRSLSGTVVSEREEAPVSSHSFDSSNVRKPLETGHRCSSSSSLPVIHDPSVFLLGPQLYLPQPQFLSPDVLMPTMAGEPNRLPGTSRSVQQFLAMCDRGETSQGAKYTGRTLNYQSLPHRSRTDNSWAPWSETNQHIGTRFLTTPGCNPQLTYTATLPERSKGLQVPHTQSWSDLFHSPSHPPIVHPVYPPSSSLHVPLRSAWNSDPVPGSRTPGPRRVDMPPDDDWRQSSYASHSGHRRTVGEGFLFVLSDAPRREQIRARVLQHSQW

Cc1ccccc1CN(C)C(=O)CCl
inactive: USP42 -0.263 | USP46 -0.653 | USP47 -1 | USP48 -0.83 | USP5 -0.152 | USP54 1.1 | USP8 -0.825
active: USP7 -1.57
